The list is not random: actives were taken first. Their share in the collection is about 6.5%.
IL-1B inflam inh – inflammasome signaling inhibition, IL-1 beta readout; THP-1 LPS/ATP IL-1B secretion, AlphaLISA, 16 h; active compounds read low; activity change, % at 57.5 µM; actives 4.7% (n = 360,000); in the data active means activity change below about -50%; inconclusive means mostly about -30% to -49%; further: on the % scale 0 is the no-effect control and ±100 the full control effect
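Secreted IL-1B measured by AlphaLISA bead assay after 16 h compound exposure of THP-1 cells; compounds (final up to 57.5 uM) added 1 h before LPS (250 ng/mL) and ATP (1.25 mM) stimulation; lower signal means less secretion.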
Giardia kill – Giardia lamblia killing. Giardia lamblia trophozoite viability. activity change, % at 7.66 µM, hits read low. actives 0.15% (n = 340,000); in the data active means activity change below about -80%; inconclusive means between about -30% and that limit;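 further: parasites exposed to compound for two days anaerobically before the ATP read; on the % scale 0 is the no-effect control and ±100 the full control effect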
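ATP-content bioluminescence gauges trophozoite survival. Cells (100/well) receive compound and incubate anaerobically for 48 hrs at 37 deg C; detection reagent follows for 15-30 min at room temperature.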
HepG2 tox – kills HepG2 cells in TGF-b inhibitor counter-screen; HepG2 CAGA-GFP viability, ATP luminescence, 18 h; Potency, µM (doses to about 46.1 µM), inactives show at the top dose activity change, negative = cytotoxicity, usual class: cytotoxic; actives 0.76% (n = 410,000); AID 588856; further: potency means the concentration at half of the fitted maximal effect
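CellTiter-Glo luminescence gave cytotoxicity after 18 hours at 37 degrees C. The cells were HepG2 CAGA-GFP in 1% FBS DMEM, stimulated with 500 pg/mL TGF-beta after compound addition. %Activity was normalised to no-cell wells (complete cell-killing) and DMSO (no toxicity), and curves were fitted and classified.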
HT1080 IDH1KD tx – toxicity to HT-1080 IDH1 knockdown cells (counter line) | HT-1080 IDH1 knockdown viability, ATP luminescence, 48 h | Potency, µM (highest dose often 46.1 µM), inactives show at the top dose activity, negative = toxicity, hits mostly cytotoxic | actives 2% (n = 360,000) | AID 686971;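 further: potency means the concentration at half of the fitted maximal effect; 0% = DMSO wells and -100% = cell-free medium wells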
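% activity derives from luminescence (CellTiter-Glo), normalised to DMSO and no-cell wells. HT-1080-IDH1KD cells, 750/well, had 48 h compound exposure at 37 °C.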
HT1080-NT tox – kills 2HG-producing HT-1080-NT fibrosarcoma cells; AID 686970; actives 1.6% (n = 360,000); Potency, µM (highest dose often 46.1 µM), without a hit: top-dose activity, negative = less viability, hits mostly cytotoxic; HT-1080-NT fibrosarcoma viability, CellTiter-Glo ATP luminescence, 48 h;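 further: NT is the 2HG producing partner of a matched IDH1 knockdown line; potency means the concentration at half of the fitted maximal effect; 0% = DMSO-treated cells and -100% = media-only wells without cells; nearly all actives have a fitted effect of over 55% in size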
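Read-out is CellTiter-Glo luminescence after 10 minutes at room temperature, following 48 hours' compound treatment of HT-1080-NT cells (750 cells/well, RPMI, 5% FBS, 37 degrees C).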
TGFb SMAD3 inh – TGF-b pathway inhibition; Potency, µM (doses to about 46.1 µM), for inactives: top-dose activity, negative = inhibition, hits mostly inhibitors; AID 588855; actives 1.2% (n = 410,000); HepG2 CAGA-GFP TGF-b/SMAD3 reporter, GFP fluorescence, 18 h; TGF-beta stimulated, 500 pg/mL final; further: potency means the concentration at half of the fitted maximal effect; on the % scale 0 is the no-effect control and ±100 the full control effect; nearly all actives have a fitted effect of over 65% in size
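GFP signal (ex488/em500-530) from TGF-beta-stimulated HEPG2 CAGA-GFP cells, 500 pg/mL final, 18 h at 37 degrees C in DMEM plus 1% FBS, normalized to unstimulated and DMSO-stimulated controls.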
* = called active by the depositor; ? = inconclusive; . = not tested or not shown; [ ] = another dose, or the depositor's remark. Unless noted, the call rests on the fitted dose curve; in most records, active means well fitted curve in the direction sought with a large enough effect; inconclusive means small, poorly fitted or top-dose-only effect, or another doubt; inactive means no such curve, though single readings can be large; an effect the other way counts as inactive or inconclusive.

SMILES	IL-1B inflam inh	Giardia kill	HepG2 tox	HT1080 IDH1KD tx	HT1080-NT tox	TGFb SMAD3 inh
O=C(NC(c1ccccc1)c1cnccn1)C1CCN(Cc2ccc(Cl)c(Cl)c2)CC1 (configuration not stated)	-24	.	-38%	?	?	-16%
Cc1ccc(C2(CCNC(C)c3cccs3)CCOC(C(C)C)C2)cc1 (configuration not stated)	-81*	-1	-22%	?	16µM*	?
Cc1nc2ccccn2c1C(=O)CSc1cccc(Cl)c1	-70*	-13	-30%	-5%	1%	-12%
COc1ccc(C(=O)C(C)OC(=O)CCN2C(=O)C3CC=CCC3C2=O)cc1 (configuration not stated)	-11	36	-25%	0%	-3%	22%
COc1ccc(/C=N/Nc2cc(C)nc3ccc(Br)cc23)cc1	-101*	15	6.3µM*	21µM*	7.3µM*	11µM*
CC1=Nc2cc(C(=O)NC3CCCCC3)ccc2Sc2ccc(Cl)cc21	.	.	-16%	.	.	?
c1ccc(NC2=NCCN2CCCC2CCCCC2)cc1	-61*	26	-14%	-27%	-27%	-12%
COc1ccc2ncccc2c1Cc1c(OC)ccc2ncccc12	-75*	5	-12%	-11%	0%	11%
Cc1cccc(OCC(=O)NNC(=O)c2cc3ccccc3oc2=O)c1	-7	-20	3.2µM*	-3%[9.24 µM]	-2%	?
COC(=O)COc1cc(C)cc2oc(=O)c(CC(=O)OC)c(C)c12	-10	27	19%	8%	9%	0%
CC(C)CNC(C(=O)Nc1ccc([N+](=O)[O-])cc1Br)c1ccccc1 (configuration not stated)	7	17	-12%	-3%	-4%	-11%
CC1C2Cn3c(nc4ccccc43)C1N(C(C)C)O2 (configuration not stated)	23	3	2%	9%	15%	1%
CCCC(=O)NC(c1ccccc1Cl)c1c(O)ccc2ccccc12 (configuration not stated)	-26	-5	-23%	-18%	-14%	0%
Cn1c(=N)n(CC(=O)c2ccccc2)c2ccccc21	-4	?	-52%	-17%	-6%	-3%
Cc1ccc(-c2nnc(Nc3ccc(O)cc3)c3ccccc23)cc1S(=O)(=O)N1CCCCC1	.	.	24%	.	.	2µM*
O=C(NNc1ccnc2cc(Cl)ccc12)C1CCCCC1	-9	7	16%	?	3.7µM*	-26%
COc1ccc(C2C3=C(CC(C)(C)CC3=O)Nc3cc4c(cc32)OCO4)cc1 (configuration not stated)	-60*	7	-24%	15%	6%	-21%
COc1ccc(N2C(=S)NC3N2C(=S)NC3(C)c2ccccc2)cc1 (configuration not stated)	-23	-4	9%	12µM*	16µM*	?
CCN(CC)/[N+]([O-])=N/Oc1cc(O/N=[N+](\[O-])N(C)C)c([N+](=O)[O-])cc1[N+](=O)[O-]	.	-6	10µM*	.	.	6.3µM*
O=C(/C=C/c1ccc(OC2CSC2)cc1)c1ccc(Cl)cc1	-13	4	15%	3%	15%	0%
CNC(=O)COC(=O)/C=C/c1cn(-c2ccccc2)nc1-c1ccc2c(c1)OCCO2	0	1	-10%	6%	0%	-1%
CCOC(=O)c1ccc(N2C(=O)c3n[nH]c(-c4cccs4)c3C2c2ccc(CC)cc2)cc1 (configuration not stated)	.	-20	-89%	.	.	0.89µM*
Cc1nnc(N/N=C\c2ccc(-c3cccc(C(=O)O)c3)o2)n1N	4	22	7.1µM*	?	-29%	10µM*
O=C(c1ccc2c(c1)OCO2)c1ccc[nH]1	-11	.	7%	6%	5%	18%
COc1ccc(C2=CC(=O)N(Nc3ccccc3)C2=O)cc1	-55*	?	-151%	16µM*	?	?
SMILES	IL-1B inflam inh	Giardia kill	HepG2 tox	HT1080 IDH1KD tx	HT1080-NT tox	TGFb SMAD3 inh
Cc1ccc(-c2nnc(OCc3cccnc3)c3ccccc23)cc1	-83*	5	2%	-1%	-15%	11%
CC1(C)CC(=O)c2sc(NC(=O)C3COc4ccccc4O3)nc2C1 (configuration not stated)	-22	-1	-30%	0%	14%	4%
COc1cccc2sc(NN)nc12	-1	-16	-13%	?	-22%	-9%
CC(C)C[C@@H](COCc1ccc(C(F)(F)F)cc1)N1CCN(C(=O)c2ccc(C(F)(F)F)cc2)CCC1=O	-76*	.	.	?	?	.
O=C(CN1C(=O)NC2(CCCC2)C1=O)NCc1ccc(F)cc1	5	-4	-2%	24%	6%	-7%
CCOC(=O)Nc1ccc(Oc2ccccc2)cc1	0	-1	-30%	6%	-8%	15%
Cc1ccnc(NC(=O)C2CCN(S(=O)(=O)c3cccc4nonc34)CC2)c1	-51*	-2	-17%	5%	12%	-25%
O=C(/C=C/c1ccnc2ccccc12)c1cccs1	-118*	-17	5.6µM*	18µM*	18µM*	?
CC(C)OC(=O)/C(C#N)=C/c1cn(C)c2ccccc12	-54*	-26	-21%	-3%	-14%	-1%
CCC(=O)Nc1ccc(Cl)c(-c2nc3ccccc3[nH]2)c1	.	.	-1%	.	.	5%
CCOC(=O)[C@]12CCC=C1N(CCC1=CCCCC1)C(=O)[C@H](CC(=O)N1CCCCC1)C2	22	.	.	17%	12%	.
Cc1ccc(C(=O)NCCSCc2ccc(Cl)cc2Cl)cc1[N+](=O)[O-]	-58*	-3	-3%	0%	-16%	?
COc1ccc(CCOC(=O)c2ccc(NC(=O)CC#N)cc2)cc1	0	0	-3%	-15%	-2%	-21%
CCOc1ccc2[nH]c3c(N4CCN(c5ccccn5)CC4)ncnc3c2c1	-77*	2	-43%	?	?	-8%
C[C@H](CO)N1C[C@H](C)[C@H](CN(C)Cc2ccc(-c3ccccc3)cc2)Oc2ccc(NS(=O)(=O)c3ccccc3)cc2CC1=O	-28	2	11µM*	?	?	?
CCc1nc2c(OCc3ccc(C(F)(F)F)cc3)cccn2c1N(C)C(C)=O	-9	.	-11%	5%	14%	-6%

Source: PubChem BioAssay
